PostGolgi yeast = growth inhibition of a yeast mutant, post-Golgi transport screen; inhibition, % at 10 µM; actives 0.9% (n = 98,000); AID 739; post-Golgi transport phenotypic cell assay;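 note: yeast cells grown in 1536-well plates; yeast grown about 18 h at 30C before absorbance read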
PostGolgi ctrl = growth of the yeast control strain, post-Golgi counter-screen; efflux-deficient yeast background strain, growth absorbance A615, 16 h; actives 5% (n = 98,000); inhibition, % at 10 µM
sEH inh = inhibitors of human soluble epoxide hydrolase | recombinant human sEH enzymatic activity assay | AID 707 | inhibition, % at 2 µM | actives 0.34% (n = 91,000); in the data active = inhibition above about 80%
Target sequence (P34913 whole entry, looked up): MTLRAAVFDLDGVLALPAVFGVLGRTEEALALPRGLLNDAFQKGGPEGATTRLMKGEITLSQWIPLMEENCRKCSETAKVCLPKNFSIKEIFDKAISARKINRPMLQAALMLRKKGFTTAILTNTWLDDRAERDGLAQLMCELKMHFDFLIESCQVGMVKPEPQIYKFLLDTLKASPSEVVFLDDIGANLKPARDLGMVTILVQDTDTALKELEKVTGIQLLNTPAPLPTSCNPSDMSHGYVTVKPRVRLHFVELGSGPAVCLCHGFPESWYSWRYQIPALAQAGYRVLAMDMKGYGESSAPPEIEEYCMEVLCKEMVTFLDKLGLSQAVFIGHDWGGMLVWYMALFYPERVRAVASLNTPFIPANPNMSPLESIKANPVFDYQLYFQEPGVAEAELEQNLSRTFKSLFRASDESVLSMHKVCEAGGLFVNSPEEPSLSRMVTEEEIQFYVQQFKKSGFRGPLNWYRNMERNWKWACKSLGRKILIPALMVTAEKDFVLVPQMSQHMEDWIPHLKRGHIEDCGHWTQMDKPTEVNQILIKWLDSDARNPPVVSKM
sEH act = soluble epoxide hydrolase (human) activation. purified human sEH enzymatic activity, activator screen. activation, % at 2 µM. actives 0.04% (n = 91,000). P34913. AID 717; in the data active = activation above about 37%
Cav32 inh = human Cav3.2 channel inhibition, primary screen; O95180; Cav3.2-expressing cells, Fluo-4 calcium fluorescence FDSS; active compounds read low; B-score at 10 µM; actives 4% (n = 100,000); AID 449739;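 active = single-dose well whose peak fluorescence ratio is a statistical outlier from its plate by either plate-standardised score or position-corrected B-score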
An asterisk follows results filed as active; . = not tested or not shown. Sampled rows, rich in hits. Any-hit rate of the full collection: about 7.8%. Cut-off read from the data, not from the text of the source, unless noted: active = inhibition above about 30%; inactive = the rest.

SMILES | PostGolgi yeast | PostGolgi ctrl | sEH inh | sEH act | Cav32 inh
CCOC(=O)C1CCN(c2ncnc3c2cnn3-c2ccccc2)CC1 | -7.0 | 9.0 | -3.4 | 1.7 | -0.252
Cc1ccc(N(Cc2ccccc2F)S(C)(=O)=O)cc1C | -4.1 | -3.0 | -9.8 | 8.7 | -1.2
Cc1ccc2[nH]c(=O)c(CN(Cc3ccc4c(c3)OCO4)Cc3nnnn3Cc3ccco3)cc2c1 | -11.6 | 10.5 | 7.2 | -7.0 | -5.76*
CCS(=O)(=O)Nc1ccc(C(=O)c2ccccc2)cc1 | . | . | 0.9 | 2.3 | -0.00187
O=C(NCc1cccc(C(F)(F)F)c1)C1CC(c2c(Cl)cccc2Cl)=NO1 (centres undefined) | -7.5 | 34.0* | 13.7 | -13.1 | -2.19
CCOC(=O)C1=C(c2ccccc2)N(C)C(=O)NC1c1ccc(OC(F)F)c(OC)c1 (centres undefined) | -0.7 | 8.3 | 33.5 | -31.5 | -8.58*
O=C(NC1CC1)C1=C[C@H](c2ccc(C(F)(F)F)cc2)C[C@H](OCc2ccc(CO)cc2)O1 | . | . | . | . | 1.3
O=C(NC(=S)Nc1cccc(Cl)c1N1CCCC1)c1ccc(-c2cccc([N+](=O)[O-])c2)o1 | -9.5 | 1.5 | 9.4 | -9.9 | -0.509
c1ccc(-c2nc(-n3ccnc3)nc(-n3ccnc3)n2)cc1 | 3.9 | 11.2 | . | . | 0.787
O=C(OCc1nnc(-c2ccccc2)o1)c1ccco1 | 0.3 | -0.8 | -11.3 | 9.8 | 0.566
O=C(NC1CC1)c1c[nH]c2ccc(S(=O)(=O)Nc3cccc(C(F)(F)F)c3)cc2c1=O | -0.2 | -2.3 | 0.0 | -2.6 | -5.6*
O=C(NCc1ccco1)c1ccccc1NS(=O)(=O)c1ccc(Br)s1 | 4.5 | 20.1 | 8.2 | -5.5 | -6.14*
CCC(C)c1ccc(NC(=O)c2cccs2)cc1 (centres undefined) | -1.3 | 7.7 | 89.5* | -89.9 | -1.53
CCN(CC)S(=O)(=O)c1ccc(NS(=O)(=O)c2cccc(C)c2)cc1 | 0.3 | -2.8 | 3.1 | -3.5 | -4.6*
CC(C)C(NS(=O)(=O)c1ccc2c(c1)OCCO2)C(=O)NCCc1ccccn1 (centres undefined) | 0.2 | 0.8 | . | . | -0.483
O=C(CSc1nc(Cc2ccccc2)nc2ccccc12)c1ccc2c(c1)OCCO2 | 20.1 | 16.9 | . | . | -2.19
COc1cc(CNCCc2c[nH]c3ccccc23)ccc1OCc1ccc(F)cc1 | -0.9 | 40.6* | -2.0 | 5.2 | -0.705
COc1ccc(CC(=O)Nc2cccc(/C(C)=N/NC(=O)c3cccc([N+](=O)[O-])c3)c2)cc1 | -5.6 | 1.8 | 17.6 | -15.5 | -2.41
Cc1ccc(S(=O)(=O)c2c(N)n(Cc3ccco3)c3nc4ccccc4nc23)cc1 | -8.2 | 6.0 | -4.9 | 4.4 | -4.21
NC(=O)c1sc2nc(N3CCCCC3)c3c(c2c1N)CCCC3 | -3.7 | 43.8* | . | . | -0.103
Cc1oc2c(cc(NS(=O)(=O)c3ccc4c5c(cccc35)C(=O)N4)c3ccccc32)c1C(=O)OC(C)C | -3.3 | 16.6 | 7.1 | -7.2 | .
COc1ccc(/C=N/N2C(=O)CSC2=S)cc1 | -0.8 | 0.3 | -12.3 | 13.8 | -0.212
CCOC(=O)c1sc(=S)n(CC)c1N | -9.3 | 7.1 | . | . | 0.477
Cc1nc(NCCc2ccccc2)c2oc3ccccc3c2n1 | 18.2 | 51.4* | 39.1 | -39.2 | -1.85
Cc1onc(-c2c(F)cccc2Cl)c1C(=O)N1CCCc2ccccc21 | 12.2 | -1.3 | -9.1 | 8.6 | -0.765
SMILES | PostGolgi yeast | PostGolgi ctrl | sEH inh | sEH act | Cav32 inh
CC(C)Oc1ccccc1C1CC(=O)Nc2c1c(=O)n(C)c(=O)n2C (centres undefined) | -8.6 | 10.4 | -13.8 | 10.9 | .
CCN(CC)C(=O)c1c2c(nc3ccccc13)-c1ccccc1CC2 | -3.4 | 27.4 | -3.0 | 0.0 | -4.89*
CC(C)(C)c1ccc(-c2nnc(SCCC#N)n2C2CCCC2)cc1 | -0.3 | 47.6* | 6.8 | -6.3 | -4.43*
O=C(/C=C/c1ccccc1)NCCc1ccccc1 | . | . | . | . | -3.33
c1ccc(-c2nc(NC3CC3)nc(-n3ccnc3)n2)cc1 | -6.7 | 9.7 | -0.6 | 2.2 | 0.035
Clc1ccc(Cn2nnc(-c3ccc(CN4CCOCC4)cc3)n2)cc1 | 82.0* | 50.9* | -2.9 | 2.4 | .
CCN(CC)C(=O)c1sc(NC(=O)c2ccoc2C)c(C(=O)OC)c1C | 17.3 | 6.8 | . | . | -0.56
Cc1ccc(N(C(=O)Cn2nnc(-c3ccc(F)cc3)n2)C(CC(C)C)C(=O)NCC2CCCO2)cc1 (centres undefined) | 3.3 | 1.8 | -6.1 | 8.5 | -7.37*
O=C(NCCN1CCOCC1)c1cnn2c(-c3ccccc3)cc(-c3ccccc3)nc12 | -0.2 | 9.3 | -13.1 | 12.7 | -1.38
COCC(C)OC(=O)C(C#N)c1nc2ccccc2nc1N1CCN(Cc2ccccc2)CC1 (centres undefined) | 3.9 | 20.5 | -3.4 | 3.6 | -6.12*
CCc1ccc2oc(-c3cc(N)ccc3Cl)nc2c1 | 1.4 | 35.1* | . | . | -0.824

Source: PubChem (several laboratories)
